Out of some 2,500 compounds screened, about 1,100 (44%) were called active.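 The calls were made as follows: active = inhibition above 50% at 4 µM in the single-point screen; inactive = inhibition of 50% or less.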 So high a share suggests a set chosen from earlier hits. This is one part of the list.
Experiment: TNF-a-driven NF-kB reporter inhibitors, primary screen, selectivity assay for NOD1/NOD2 signaling inhibitor project, cell-based, HEK293T NF-kB-Luc, luminescence (AID 1852)
Settings: TNF-a induced, 14 h, at 4 µM, active compounds read high

inhibition, inactive:
O=C(CN1C(=O)c2ccccc2S1(=O)=O)c1ccc(F)cc1 29.1%
Cc1cc(OCC(=O)Nc2ccncc2)cc(C)c1Br 34.4%
CC1CCc2c(sc(NC(=O)/C=C/c3cccs3)c2C(=O)O)C1 (configuration not stated) 31.1%
COc1ccc(CCNc2oc(COc3ccccc3Cl)nc2C#N)cc1OC 11.6%
COc1ccc(Nc2nc(N)nc(CCl)n2)cc1 23.2%
CCN(CC)S(=O)(=O)c1cccc(NC(=O)c2ccc(Br)cc2)c1 27.5%
COc1ccc(-c2cn[nH]c2-c2ccc(OCc3ccccc3)cc2O)cc1 32.2%
NC(=S)N=Nc1c(O)n(Cc2ccc(Br)cc2)c2ccccc12 -15.1%
O=C(O)CSc1ncnc2sc3c(c12)CCCC3 31.1%
O=CN1CCN(c2c([N+](=O)[O-])c(=O)oc3ccccc23)CC1 -17%
O=C(c1[nH]ncc1-c1ccccc1)C1CO1 (configuration not stated) 2.8%
CCN(CC)S(=O)(=O)c1ccc(NC(=O)Nc2cccc(C(F)(F)F)c2)cc1 10.5%
Cc1cccc(C2=NC(C(F)(F)F)(C(F)(F)F)c3c(n(-c4ccc(F)cc4)c(=O)[nH]c3=O)N2)c1 -13.7%
COc1ccc(CN(C)C(=O)c2cc(-c3ccc(C)cc3C)nc3ccccc23)c(OC)c1OC -3.9%
C=C(C(=O)c1ccccc1)C(CC(=O)c1ccccc1)c1ccccc1 (configuration not stated) -23.3%
O=C(Cc1cc(C(=O)O)c2ccccc2n1)Nc1ccccc1 -8.7%
COc1ccc(N2CCN(C(=O)c3ccc(CNS(=O)(=O)c4ccc(C)cc4)cc3)CC2)cc1 35.1%
O=C(CN(Cc1ccc(Cl)cc1)C(=O)CNS(=O)(=O)c1ccc(F)cc1)NCC1CCCO1 (configuration not stated) 38.4%
CN(c1ccccc1)S(=O)(=O)c1cc(C(=O)Nc2nc3ccccc3[nH]2)ccc1Cl 31.3%
O=C(NNC(=S)NC(=O)c1cccc([N+](=O)[O-])c1)c1ccc(Br)cc1 -11.7%
CS(=O)(=O)N1CCC(C(=O)Nc2cc(Cl)c(Cl)cc2Cl)CC1 30.2%
C/C(=N\NC(=O)c1ccccc1F)c1ccccn1 49.5%
COc1ccc(C(=O)Nc2sc3c(c2C(=O)NCc2ccco2)CCCC3)cc1OC -42.2%
COc1cccc(OCCOc2ccc(/C=C3\C(=N)N4N=C(S(C)(=O)=O)SC4=NC3=O)cc2OC)c1 -57.6%
COc1ccc(N2CCN(S(=O)(=O)c3ccc4c(c3)NC(=O)C(C)S4)CC2)cc1 (configuration not stated) 23.6%
COc1ccc(C(=O)N2CCCC(N3CCN(c4ccccc4OC)CC3)C2)c(OC)n1 (configuration not stated) 25%
C=C(C(=O)c1ccccc1)C(C)CC(=O)c1ccccc1 (configuration not stated) -8.9%
CCN1C(=O)C(CC(=O)Nc2cccc(C(C)=O)c2)S/C1=N\c1ccccn1 (configuration not stated) -2.9%
Cc1cc(C(=O)COc2cccnc2[N+](=O)[O-])c(C)n1-c1ccccc1F 38.6%
CN(C)S(=O)(=O)c1ccc(C(=O)Nc2nc(-c3cc4ccccc4o3)cs2)cc1 36.3%
O=C(Nc1ccc(Oc2cccnc2)cc1)C1CCN(Cc2cc(Cl)ccc2O)CC1 47.8%
COC(=O)c1ccc2c(=O)[nH]c(CCl)nc2c1 43.1%
COc1ccc(CCNC(=O)c2cc(=O)c3cc(C)ccc3o2)cc1OC 19.4%
N#Cc1c(-c2cccs2)nc(SCc2ccc(Cl)cc2)[nH]c1=O 31.4%
COCC(C)n1c(C)cc(C(=O)COc2ccc(C)nc2[N+](=O)[O-])c1C (configuration not stated) 41%
O=C(Cn1nc([N+](=O)[O-])nc1Br)NC(c1ccccc1)c1ccccc1 -0.7%
Cc1ccccc1CN1CCc2c(OCC(=O)N3CCCc4ccccc43)cccc2C1=O 48.2%
O=C(CCC(=O)N1CCOc2ccccc21)NCc1ccccn1 18.7%
COCCN(CC(=O)NC1CCCCC1)C(=O)/C=C/C(=O)c1ccc(OC)cc1O 22.3%
CC(C)c1nc(SCC(=O)Nc2nc3c(s2)CCCC3)c2ccccc2n1 -69.4%
CCOc1ccc(/C=C2\C(=O)c3ccccc3OC2c2ccccc2)cc1 (configuration not stated) -5.4%
O=C(Nc1ccc(Cl)cc1)OCc1cncs1 -60.4%
COc1ccc(CC2(CO)CCN(CC3=Cc4cc(Cl)ccc4OC3)CC2)cc1 44%
COc1ccc(C2=Nn3c([n+](C)c4ccccc43)SC2)cc1 32.8%
Cc1ccc(-c2c(C#N)c(N)n3c(nc4ccccc43)c2C#N)cc1 33.8%
NS(=O)(=O)c1ccc(NC(=O)c2cc(Cl)ccc2Cl)cc1 14.7%

inhibition, active:
CC1CCCCN1c1ncnc(N)c1[N+](=O)[O-] (configuration not stated) 59.2%
O=C(Nc1nnc(-c2ccc(F)cc2)o1)c1cccc([N+](=O)[O-])c1 89.2%
Oc1ccc(CCNc2ncnc3ccc(Cl)cc23)cc1 86.6%
COc1cccc(CN(C)C(=O)c2cc(COc3ccc4ncccc4c3)on2)c1 56.4%
O=C(Nc1ccccc1C(=O)Nc1nnc(C(F)(F)F)s1)c1ccccc1 51%
COc1ccccc1-c1cc(C(F)(F)F)nc(S(C)(=O)=O)n1 68.8%
Cn1ncc2c(N3CCN(c4ccc(Cl)c(Cl)c4)CC3)ncnc21 104%
Cc1cc(/C=N/n2cnnc2)c(C)n1-c1ccc(OCc2ccc(Cl)cc2Cl)cc1 71.9%
COc1ccccc1OCC(=O)OC/C(O)=C(\C#N)c1nc2ccccc2[nH]1 98.2%
O=C(CCS(=O)(=O)c1ccccc1)Nc1cccc(-c2nc3ccccc3s2)c1 59.9%
CCOc1ccc2nc(NC(=O)c3ccccn3)sc2c1 102%
Cc1ccccc1NC(=O)/C=C/c1ccc([N+](=O)[O-])s1 104%
O=C(CCl)N(c1ccccc1)c1ccccc1 63.7%
COc1ccc(/C=C2\Sc3ccc(C(=O)N4CCN(Cc5ccccc5)CC4)cc3N(C)C2=O)cc1OC 59.1%
C=C(C)C(=O)O[C@H]1C/C(C)=C\C(=O)/C=C(\C)[C@H](O)[C@@H]2OC(=O)C(=C)[C@@H]21 102%
O=C(c1cc(COc2cccc3cnccc23)on1)N1CCC(c2ccccc2Cl)C1 (configuration not stated) 72.7%
Nc1ncnc(NCc2ccc(F)cc2)c1[N+](=O)[O-] 60.6%
COc1cccc(N2CCN(c3ncnc4c3[nH]c3ccccc34)CC2C)c1 (configuration not stated) 106%
COc1ccc2cc3c(N)nn(C(=O)Cc4c[nH]c5ccccc45)c3nc2c1 91.9%
O=C(CCl)Nc1cc(SCC(O)CO)cc([N+](=O)[O-])c1 (configuration not stated) 96.6%
O=C(CCl)N(Cc1cc(=O)[nH]c2ccccc12)c1ccccc1 99.9%
O=C(NCc1ccco1)c1nc2c(nnn2Cc2ccccc2Cl)c(=O)[nH]1 78.4%
Cc1ccc(NC(=O)C2=C(c3ccccc3)S(=O)(=O)CCS2(=O)=O)cc1 65%
CCc1ccc(N(CC)c2ncnc3nc[nH]c23)cc1 82.5%
O=C(CN1C(=O)c2ccccc2S1(=O)=O)c1ccc2c(c1)OCCCO2 95.7%
Cc1scc(C(=O)N/N=C/c2ccc([N+](=O)[O-])o2)c1C 72%
Cc1cccc(NC(=O)/C=C/c2ccc([N+](=O)[O-])s2)c1 57.7%
NC(=O)c1nsc(C(=O)N(c2ccccc2F)C(C(=O)NCc2ccc(F)cc2)c2ccc(O)cc2)c1N (configuration not stated) 69.7%
CCN1/C(=C/C=C/C=C/C=C/c2sc3ccccc3[n+]2CC)Sc2ccccc21 62.2%
O=C(N/N=C\c1c(O)ccc2ccccc12)c1ccc(O)cc1 69.4%
CCN(CC)S(=O)(=O)c1ccc(C(=O)Nc2ccc(Cc3ccncc3)cc2)cc1 63%
Cn1c(-c2ccccc2)c(C(=O)CCl)c2ccccc21 76.3%
CC1CCCCC1NC(=O)NC(=O)CCl (configuration not stated) 68.1%
Cc1ccc(-n2[nH]c3c4c(ccc3c2=O)C(=O)c2ccccc2C4=O)cc1 99.4%
COc1ccc(-c2cc(C(F)(F)F)nc(S(=O)(=O)CCCC(=O)Nc3cccnc3Cl)n2)cc1OC 88.1%
CC1CCC/C=C/C(=O)c2c(O)cc(O)cc2CC(=O)O1 (configuration not stated) 74.9%
CC1Cc2cc(-c3csc(NC(=O)Cc4cccs4)n3)ccc2N1S(C)(=O)=O (configuration not stated) 60.6%
COc1ccc(-c2csc3ncnc(NCCCO)c23)cc1 60.7%
O=C(N/N=C/c1c(O)ccc2ccccc12)c1ccc(CO)nc1 96.6%
CN(Cc1ccccc1)C1=CC(=[N+]2CCCCC2)CC(C)(C)C1 58.1%
O=c1cc(-c2ccccc2)nc2c(-c3ccccc3)c(C(F)(F)F)[nH]n12 73.9%
Cc1ccc(Cc2cnc(N3C(=N)SC(c4ccccc4)C3=O)s2)cc1 (configuration not stated) 99.6%
CCN1CCN(S(=O)(=O)c2c(C)cc(C)cc2C)CC1 54.2%
O=C(Nc1ccc(Cl)c(Cl)c1)Nc1ccccc1NS(=O)(=O)c1cccs1 94.3%
COc1ccc2cc3c(N)nn(C(=O)C4CCC(C(C)(C)C)CC4)c3nc2c1 (configuration not stated) 104%
CC(C)c1ccc(/C=C(\c2nc3ccccc3[nH]2)S(=O)(=O)c2ccccc2)cc1 107%

Reference: PubChem BioAssay AID1852 (Sanford-Burnham Center for Chemical Genomics, 2009)
